Source: PubChem BioAssay
M1 antag: human M1 muscarinic receptor antagonists, primary screen, CHO-K1 cells, Fluo-8 calcium fluorescence, 1536-well. Muscarinic acetylcholine receptor M1 (Homo sapiens), P11229. CHO-K1 hM1, ACh EC80 antagonist. inhibition, % at 3 µM. hit rate 1.3% among 360,000;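 active means percent inhibition above its own plate's cutoff, namely the mean of that plate's compound wells plus 3 SD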;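 further: peak over basal fluorescence ratio during 140 s after agonist addition; 0% = ACh EC80 plus DMSO and 100% = DMSO alone without agonist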
Target sequence (P11229 whole entry, looked up): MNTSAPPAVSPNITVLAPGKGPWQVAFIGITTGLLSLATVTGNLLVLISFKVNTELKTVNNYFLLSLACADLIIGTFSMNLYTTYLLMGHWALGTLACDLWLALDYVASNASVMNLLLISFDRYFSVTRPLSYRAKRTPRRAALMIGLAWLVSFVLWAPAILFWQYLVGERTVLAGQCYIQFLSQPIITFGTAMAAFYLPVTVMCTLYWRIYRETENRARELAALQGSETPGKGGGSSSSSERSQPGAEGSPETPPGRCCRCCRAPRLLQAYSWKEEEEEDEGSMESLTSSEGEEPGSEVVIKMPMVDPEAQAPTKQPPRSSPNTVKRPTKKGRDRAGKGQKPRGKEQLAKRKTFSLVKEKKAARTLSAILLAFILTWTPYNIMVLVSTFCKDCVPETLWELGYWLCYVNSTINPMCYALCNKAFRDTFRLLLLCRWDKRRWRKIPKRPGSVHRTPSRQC
M1 ag: human M1 muscarinic receptor agonists, primary screen, Fluo-8 calcium fluorescence, CHO-K1 cells, HTS | Muscarinic acetylcholine receptor M1 (Homo sapiens), P11229 | AID 588814, 2011 | activation, % at 3 µM | hit rate 0.33% among 360,000 | CHO-K1 hM1, agonist mode; 0% DMSO, 100% acetylcholine EC100;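 active means activation above the run's mean compound activation plus 3 SD, cut at about 16% in these data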;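 further: peak over basal fluorescence ratio within a 140 s kinetic read after compound addition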
M1 PAM parental: nonselective calcium activators in parental CHO-K1 cells, primary screen, counter-screen for M1 PAM project, cell-based, Fluo-8 calcium fluorescence, full deck, 1536-well. activation, % at 3 µM. ATP EC20; 0% at ATP EC20, 100% at ATP max. hit rate 0.02% among 360,000;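 active means activation above the run cutoff, the mean activation of all test compounds plus 3 SD, cut at about 40% in these data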;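 further: peak over basal fluorescence ratio in a 140 s read after ATP addition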
M1 ag parental: counter-screen for M1 agonists: effect in parental CHO-K1 cells; Fluo-8 calcium fluorescence; scaled to maximal ATP response, vehicle zero; activation, % at 3 µM; hit rate 0.48% among 360,000; AID 602248, 2012; in the data active means activation above about 15%;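 further: untransfected CHO-K1 host cells lacking M1 receptor as counterscreen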
CHRM1 PAM: human M1 muscarinic receptor positive allosteric modulators, primary screen, CHO-K1 cells, Fluo-8 calcium fluorescence, 1536-well; Muscarinic acetylcholine receptor M1 (Homo sapiens), P11229; CHO-K1 hM1, ACh EC20; 0% = ACh EC20, 100% = maximal ACh; activation, % at 3 µM; hit rate 0.088% among 360,000; AID 588819, 2011; in the data active means activation above about 19%, passing the limit was not always enough
CHO-K1 Ca antag: M1 antagonist counterscreen hit in parental CHO-K1 cells; ATP-induced calcium, Fluo-8 fluorescence; inhibition, % at 3 µM; hit rate 0.6% among 360,000;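 active means inhibition above a per-plate cutoff, the plate's mean sample inhibition plus 3 SD, cut at about 24% in these data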;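 further: 0% = DMSO plus EC80 ATP and 100% = DMSO alone without ATP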
* marks the source's active call; other numbers are inactive results. Shown are actives, neighbours in structure and some others; about 2.3% of the full set was active somewhere.

SMILES	M1 antag	M1 ag	M1 PAM parental	M1 ag parental	CHRM1 PAM	CHO-K1 Ca antag
Cc1nn(CC(=O)N(C)c2c(N)n(Cc3ccccc3)c(=O)[nH]c2=O)c(C)c1[N+](=O)[O-]	-1	-4	9	0	1	-13
CC(C)N(CC#CCC(O)(c1ccccc1)c1ccccc1)CCO	28	-13	-6	-1	-28	7
CCn1cc(C(=O)NCCC(=O)NC(C)C)c(=O)c2cc3c(cc21)OCO3	4	-5	-4	0	1	-2
O=S(=O)(c1ccc2c(c1)OCCO2)N1CCC(n2nnc3cc(C(F)(F)F)ccc32)CC1	31*	1	11	6	-10	17
COc1cc2c(cc1OC)CN(c1nc(CN3CCOCC3)nc3sc4c(c13)CCCC4)CC2	10	-11	-2	2	-7	1
CC(C)Cc1ccc(C(C)C(=O)Nc2nccs2)cc1 (stereo not given)	-1	24*	22	17*	1	8
COC(=O)c1cc(=O)nc(NN=Cc2ccc(OC)cc2)s1	19	-4	-9	0	-5	24*
CCOc1ccc(C(=O)NCC(=O)N2CCN(c3ccccc3O)CC2)cc1	0	-5	13	2	1	-14
CC(C)c1cc(CNC(=O)C2CCC(=O)N(Cc3ccccc3F)C2)on1 (stereo not given)	-14	-2	10	1	9	-5
CCOC(=O)C1CCCN(C/C=C/c2ccccc2[N+](=O)[O-])C1 (stereo not given)	28*	-7	20	2	-16	-7
COc1ccccc1NS(=O)(=O)c1ccc(C)c(C(=O)NCCCN2CCCC2=O)c1	0	3	-3	-1	14	31*
CC(=O)c1c(C)[nH]c(C(=O)Nc2ccc(Cl)cc2)c1C	3	6	4	16*	-6	-1
C=CCC1(CC=C)CCCN1C(=O)c1cc(COc2cccc(OC)c2)on1	18	-3	-22	2	-9	2
CC[C@@]1(C(=O)OC)N[C@H](CN(C)C(=O)c2ccc(C(C)(C)C)cc2)[C@@H]2C(=O)N(Cc3ccccc3)C(=O)[C@@H]21	4	3	-6	3	-13	7
CC(C)(C)NC(=O)C(c1ccc(F)cc1)N(CCc1ccccc1)C(=O)c1ccn[nH]1 (stereo not given)	12	-7	2	15*	-8	9
Cc1ccc(C)c(OCc2cc(C(=O)NC3CCN(Cc4ccccc4)CC3)no2)c1	32*	3	-7	15	-15	4
O=C(CCc1nc2ccccc2c(=O)[nH]1)Nc1ccc(Cl)c(Cl)c1	4	-5	18	3	8	-7
COc1ccc(CNC(=O)c2cnn3c(C(F)F)cc(C)nc23)cc1OC	-7	4	-5	4	5	26*
Cc1ccc(C(C(=O)NCc2ccc(F)cc2)N(CCCO)C(=O)C2COc3ccccc3O2)o1 (stereo not given)	9	-3	-6	19*	-11	18
CC1CCC(C(C)C)C(OCC(O)CN2CCCC(C)C2)C1 (stereo not given)	15	-8	-9	1	-13	-8
CCc1noc(C)c1C(=O)OCC(=O)Nc1nc(-c2ccc(F)c(F)c2)cs1	42*	-2	4	5	-22	-11
CCN1CCN(C(=O)N(c2ccccc2)c2ccccc2)CC1	42*	-9	11	1	-21	-9
COC(=O)C1CCN(Cc2ccc(OCCCN3CCN(c4ccc([N+](=O)[O-])cc4)CC3)cc2)CC1	48*	-5	6	13	-25	4
C=CCOc1ccccc1CN1CCC(Cc2ccccc2)CC1	19	-8	21	2	-15	-11
Cc1ccc(-c2cccc(-c3cc(=O)oc4ccc(C(C)(C)C)cc34)c2)cc1	-11	-4	12	0	10	-15
SMILES	M1 antag	M1 ag	M1 PAM parental	M1 ag parental	CHRM1 PAM	CHO-K1 Ca antag
Cc1cccnc1C(NC(=O)C1CCN(Cc2ccc(Oc3ccccc3)cc2)CC1)c1ccccc1 (stereo not given)	27*	-9	1	0	-20	0
O=C(CSc1nnc(NC2CCCCC2)s1)Nc1ccc2c(c1)C(=O)c1ccccc1C2=O	1	3	0	0	9	-3
CC1=CC(C)C2(CO)COC(c3ccc(O)cc3)C1C2C (stereo not given)	6	5	-3	2	3	8
O=C(Nc1nnc(-c2ccc3c(c2)CCCC3)o1)c1ccccc1Cl	-1	0	8	0	-1	-3
O=C(Nc1ccccc1)Nc1cccc(Cl)c1	27	-2	5	15	-14	8
CCNc1nc(NCC)n2c(SCC(=O)N(CC)C3CCCCC3)nnc2n1	-7	-6	9	1	12	-1
COc1ccc(-n2cc(CN(C)CCO)c(-c3cccc(F)c3)n2)cc1	5	-9	-2	18*	-2	10
C(#Cc1ccccc1)C[N+]1(CC#Cc2ccccc2)CCCCC1	60*	-14	1	-1	-36	4
CCCOc1ccc(OC(=O)c2ccc(Br)o2)cc1	17	45*	2	3	-8	13
Fc1ccc(-c2cnc3n2CCCCC3)cc1	39*	-8	-11	1	-19	14
COc1cccc(CNC(=O)C(=O)N2CCC3(CC2)OCCN3S(=O)(=O)c2ccc(C)cc2)c1	-12	-3	5	2	6	-17
CCCN(CCC)c1ncnc2nc[nH]c12	19	-4	-4	0	-11	29*
Cn1c(=O)c2c(ncn2CCOc2cccc(Br)c2)n(C)c1=O	-4	1	18	10	7	-14
O=C(Nc1ccn(CCCN2CCN(c3ccccc3)CC2)c(=O)n1)OCc1ccccc1	0	-2	11	2	-9	-8
CC1CCN(C(=O)CCn2c(=O)oc3ccc(Cl)cc32)CC1	-22	2	-1	0	28*	6
CN1CCN(CC(O)COc2ccc(C34CC5CC(CC(C5)C3)C4)cc2)CC1 (stereo not given)	9	-5	23	4	-1	-16
CC(Oc1ccc(Cl)cc1)C(=O)NNC(=S)NC(=O)c1ccco1 (stereo not given)	-2	51*	6	32*	-10	-3
Cc1nc2ccc(C(=O)N(C)Cc3ccccc3)cn2c1N(C)C(=O)CCc1ccccc1	17	-4	-17	0	-7	15
